# Results taken from PubChem BioAssay AID1159580 (chemical genetic matrix, 2015).
# Among all 5,500 compounds or so, about 2,000 (36%) were called active. Inconclusive results (about 18%) are left out. Some of the results follow. A number with no mark means an inactive call. No stated cut-off is given here; in the data, active means normalized growth mostly below about 0.91 (no sharp cut-off); inconclusive means no clear call, values can overlap the other calls; inactive means mostly above about 0.92.
# Test: chemical genetic growth profiling, strain panel (AID 1159580);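 further: tested at 20 µM; growth read once vehicle control cultures reached saturation at 30 °C; 1 = growth at the plate median or of vehicle wells; lower values mean less growth of the strain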
# Details: growth OD
structure (smiles),measurement,setting,value
CCOC(=O)CCCCCCCCCCCCC1C=CCC1 (centres undefined),normalized growth,"S. cerevisiae deletion strains, locus YJR066W, strain TOR1, hits give low values",0.902
same,normalized growth,"S. cerevisiae deletion strains, locus YJR075W, strain HOC1, hits give low values",0.062 (active)
same,normalized growth,"S. cerevisiae deletion strains, locus YKL009W, strain mrt4, hits give low values",0.729 (active)
same,normalized growth,"S. cerevisiae deletion strains, locus YKL068W, hits give low values",0.984
same,normalized growth,"S. cerevisiae deletion strains, locus YKL085W, strain MDH1 (second series), hits give low values",0.627 (active)
same,normalized growth,"S. cerevisiae deletion strains, locus YKL085W, strain MDH1, hits give low values",0.627 (active)
same,normalized growth,"S. cerevisiae deletion strains, locus YKL160W, strain elf1, hits give low values",1
same,normalized growth,"S. cerevisiae deletion strains, locus YKR001C, strain vps1, hits give low values",0.0645 (active)
same,normalized growth,"S. cerevisiae deletion strains, locus YKR026C, strain gcn3, hits give low values",0.975
same,normalized growth,"S. cerevisiae deletion strains, locus YKR091W, strain srl3, hits give low values",0.983
same,normalized growth,"S. cerevisiae deletion strains, locus YLL001W, strain dnm1, hits give low values",1
same,normalized growth,"S. cerevisiae deletion strains, locus YLL026W, hits give low values",0.961
same,normalized growth,"S. cerevisiae deletion strains, locus YLL041C, strain sdh2, hits give low values",0.992
same,normalized growth,"S. cerevisiae deletion strains, locus YLR027C, strain aat2, hits give low values",0.973
same,normalized growth,"S. cerevisiae deletion strains, locus YLR039C, strain RIC1, hits give low values",0.0918 (active)
same,normalized growth,"S. cerevisiae deletion strains, locus YLR058C, strain SHM2, hits give low values",0.0501 (active)
same,normalized growth,"S. cerevisiae deletion strains, locus YLR102C, strain apc9, hits give low values",0.0639 (active)
same,normalized growth,"S. cerevisiae deletion strains, locus YLR113W, strain HOG1, hits give low values",1.01
same,normalized growth,"S. cerevisiae deletion strains, locus YLR221C, strain rsa3, hits give low values",0.938
same,normalized growth,"S. cerevisiae deletion strains, locus YLR258W, strain gsy2, hits give low values",0.946
same,normalized growth,"S. cerevisiae deletion strains, locus YLR262C, strain YPT6 (second series), hits give low values",0.942
same,normalized growth,"S. cerevisiae deletion strains, locus YLR262C, strain YPT6, hits give low values",0.102 (active)
same,normalized growth,"S. cerevisiae deletion strains, locus YLR268W, strain sec22, hits give low values",0.0626 (active)
same,normalized growth,"S. cerevisiae deletion strains, locus YLR320W, strain mms22, hits give low values",0.808 (active)
same,normalized growth,"S. cerevisiae deletion strains, locus YLR330W, strain CHS5, hits give low values",0.0514 (active)
same,normalized growth,"S. cerevisiae deletion strains, locus YLR342W, strain FKS1 (second series), hits give low values",0.0786 (active)
same,normalized growth,"S. cerevisiae deletion strains, locus YLR342W, strain FKS1, hits give low values",0.954
same,normalized growth,"S. cerevisiae deletion strains, locus YLR357W, strain rsc2, hits give low values",1
same,normalized growth,"S. cerevisiae deletion strains, locus YLR370C, strain arc18, hits give low values",0.994
same,normalized growth,"S. cerevisiae deletion strains, locus YLR371W, strain rom2, hits give low values",0.0661 (active)
same,normalized growth,"S. cerevisiae deletion strains, locus YLR384C, strain iki3, hits give low values",0.965
same,normalized growth,"S. cerevisiae deletion strains, locus YLR418C, strain cdc73, hits give low values",0.0873 (active)
same,normalized growth,"S. cerevisiae deletion strains, locus YML016C, strain PPZ1, hits give low values",0.0464 (active)
same,normalized growth,"S. cerevisiae deletion strains, locus YML032C, strain rad52, hits give low values",0.0734 (active)
same,normalized growth,"S. cerevisiae deletion strains, locus YML120C, strain ndi1, hits give low values",0.994
same,normalized growth,"S. cerevisiae deletion strains, locus YML124C, strain tub3, hits give low values",0.063 (active)
same,normalized growth,"S. cerevisiae deletion strains, locus YMR058W, strain fet3, hits give low values",0.991
same,normalized growth,"S. cerevisiae deletion strains, locus YMR078C, strain ctf18, hits give low values",0.0817 (active)
same,normalized growth,"S. cerevisiae deletion strains, locus YMR125W, strain sto1, hits give low values",0.951
same,normalized growth,"S. cerevisiae deletion strains, locus YMR129W, hits give low values",0.993
same,normalized growth,"S. cerevisiae deletion strains, locus YMR205C, strain PFK2, hits give low values",0.864 (active)
same,normalized growth,"S. cerevisiae deletion strains, locus YMR223W, strain ubp8, hits give low values",0.0615 (active)
same,normalized growth,"S. cerevisiae deletion strains, locus YMR231W, strain pep5, hits give low values",0.971
same,normalized growth,"S. cerevisiae deletion strains, locus YMR307W, strain GAS1, hits give low values",0.12 (active)
same,normalized growth,"S. cerevisiae deletion strains, locus YNL067W, strain RPL9B, hits give low values",0.0497 (active)
same,normalized growth,"S. cerevisiae deletion strains, locus YNL071W, strain lat1, hits give low values",0.808 (active)
same,normalized growth,"S. cerevisiae deletion strains, locus YNL128W, strain TEP1, hits give low values",0.0632 (active)
same,normalized growth,"S. cerevisiae deletion strains, locus YNL153C, strain GIM3, hits give low values",0.0549 (active)
same,normalized growth,"S. cerevisiae deletion strains, locus YNL183C, strain NPR1, hits give low values",0.893
same,normalized growth,"S. cerevisiae deletion strains, locus YNL209W, strain ssb2, hits give low values",0.982
same,normalized growth,"S. cerevisiae deletion strains, locus YNL233W, strain BNI4, hits give low values",0.0592 (active)
same,normalized growth,"S. cerevisiae deletion strains, locus YNL248C, strain rpa49, hits give low values",1.01
same,normalized growth,"S. cerevisiae deletion strains, locus YNL250W, strain rad50, hits give low values",0.848 (active)
same,normalized growth,"S. cerevisiae deletion strains, locus YNL271C, strain bni1, hits give low values",0.146 (active)
same,normalized growth,"S. cerevisiae deletion strains, locus YNL298W, strain CLA4, hits give low values",0.0648 (active)
same,normalized growth,"S. cerevisiae deletion strains, locus YNL307C, strain MCK1, hits give low values",0.0657 (active)
same,normalized growth,"S. cerevisiae deletion strains, locus YNL322C, strain KRE1 (second series), hits give low values",0.998
same,normalized growth,"S. cerevisiae deletion strains, locus YNL322C, strain KRE1, hits give low values",0.047 (active)
same,normalized growth,"S. cerevisiae deletion strains, locus YNR049C, strain mso1, hits give low values",0.987
same,normalized growth,"S. cerevisiae deletion strains, locus YNR052C, strain pop2, hits give low values",0.0632 (active)
same,normalized growth,"S. cerevisiae deletion strains, locus YOL006C, strain TOP1, hits give low values",0.119 (active)
same,normalized growth,"S. cerevisiae deletion strains, locus YOL012C, strain htz1",0.179 (active)
same,normalized growth,"S. cerevisiae deletion strains, locus YOL147C, strain pex11, hits give low values",0.0616 (active)
same,normalized growth,"S. cerevisiae deletion strains, locus YOR001W, strain rrp6, hits give low values",1
same,normalized growth,"S. cerevisiae deletion strains, locus YOR061W, strain CKA2, hits give low values",0.0461 (active)
same,normalized growth,"S. cerevisiae deletion strains, locus YOR069W, strain VPS5, hits give low values",0.0484 (active)
same,normalized growth,"S. cerevisiae deletion strains, locus YOR070C, strain gyp1, hits give low values",0.962
same,normalized growth,"S. cerevisiae deletion strains, locus YOR080W, strain dia2, hits give low values",0.99
same,normalized growth,"S. cerevisiae deletion strains, locus YOR083W, strain WHI5, hits give low values",1
same,normalized growth,"S. cerevisiae deletion strains, locus YOR106W, strain vam3, hits give low values",0.976
same,normalized growth,"S. cerevisiae deletion strains, locus YOR136W, strain idh2, hits give low values",0.0725 (active)
same,normalized growth,"S. cerevisiae deletion strains, locus YOR144C, strain elg1, hits give low values",0.0688 (active)
same,normalized growth,"S. cerevisiae deletion strains, locus YOR184W, strain ser1, hits give low values",0.0609 (active)
same,normalized growth,"S. cerevisiae deletion strains, locus YOR231W, strain MKK1, hits give low values",0.984
same,normalized growth,"S. cerevisiae deletion strains, locus YOR265W, strain rbl2, hits give low values",0.982
same,normalized growth,"S. cerevisiae deletion strains, locus YOR270C, strain vph1, hits give low values",1.01
same,normalized growth,"S. cerevisiae deletion strains, locus YOR290C, strain snf2, hits give low values",0.962
same,normalized growth,"S. cerevisiae deletion strains, locus YOR316C, strain cot1, hits give low values",0.0601 (active)
same,normalized growth,"S. cerevisiae deletion strains, locus YPL051W, strain arl3, hits give low values",0.989
same,normalized growth,"S. cerevisiae deletion strains, locus YPL078C, strain atp4, hits give low values",0.979
same,normalized growth,"S. cerevisiae deletion strains, locus YPL106C, strain sse1, hits give low values",1.12
same,normalized growth,"S. cerevisiae deletion strains, locus YPL240C, strain hsp82, hits give low values",0.988
same,normalized growth,"S. cerevisiae deletion strains, locus YPL256C, strain CLN2, hits give low values",1.03
same,normalized growth,"S. cerevisiae deletion strains, locus YPR119W, strain clb2, hits give low values",0.0692 (active)
same,normalized growth,"S. cerevisiae deletion strains, locus YPR141C, strain kar3, hits give low values",0.99
same,normalized growth,"S. cerevisiae deletion strains, locus YPR163C, strain tif3, hits give low values",0.0692 (active)
same,normalized growth,"S. cerevisiae deletion strains, locus YPR167C, strain met16, hits give low values",0.0627 (active)
same,normalized growth,"S. cerevisiae deletion strains, strain wtn01, hits give low values",0.0688 (active)
same,normalized growth,"S. cerevisiae strains, strain wild type, hits give low values",0.0499 (active)
